{"source": "paper PMC5540273", "about": "(PLoS ONE, 2017);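 further: KINOMEscan kinase panel screen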", "data": [{"tested_on": "PIK3CD", "conditions": "concentration: 1 μM, replicates: in singlicate; n = 1", "units": {"%Inh": "%"}, "values": [{"smiles": "COc1ccc(Nc2nccc(N3CCC(NS(=O)(=O)c4ccc(NC(C)=O)cc4)C3)n2)cc1", "note": "(stereo not shown) [GSK1379729]", "%Inh": 27}, {"smiles": "CCn1c(-c2nonc2N)nc2ccccc21", "note": "[SB-693162/GW549034]", "%Inh": 0}, {"smiles": "COc1cccc(-n2cnc3c(N)ncnc32)c1", "note": "[SKF-97416]", "%Inh": 54}, {"smiles": "O=C(Nc1n[nH]c2nc(-c3ccccc3)c(Cl)cc12)C1CC1", "note": "[SB-734909]", "%Inh": 17}, {"smiles": "Cc1nnc(-c2ccc3ncn(-c4ccc(S(C)=O)cc4)c3c2)o1", "note": "(stereo not shown)", "%Inh": 38}, {"smiles": "CCC(=O)c1c(-c2ccccc2)c2cc(Cl)ccc2c(=O)n1Cc1cc(S(C)(=O)=O)n(CC(F)F)n1", "%Inh": 0}, {"smiles": "Cc1ccc(-c2ccc3c(ccc4sc5c(c43)NC[C@@H](C)N=C5N(C)C)n2)cn1", "%Inh": 15}, {"smiles": "Cc1nnc(-c2ccc(C)c(-c3ccc(C(=O)O)cc3)c2)o1", "note": "[GW608005]", "%Inh": 6}, {"smiles": "Fc1cccc(CSc2nnc(-c3ccc4c(c3)CCO4)o2)c1", "%Inh": 0}, {"smiles": "O=C(NCCNc1ccnc(Nc2ccc(F)cc2)n1)Nc1ccc2c(c1)OCO2", "note": "[GSK1379882]", "%Inh": 0}, {"smiles": "CN(C)c1cc(-c2ccc3c(N)n[nH]c3c2)nc(N)n1", "note": "[GSK2219329]", "%Inh": 0}, {"smiles": "COc1cc2nccc(Nc3cccc(Oc4ccccc4)c3)c2cc1OC.Cl", "note": "[GW284543]", "%Inh": 55}, {"smiles": "COc1ccc(-n2cnc3c(N)ncnc32)cc1", "note": "[SKF-97236]", "%Inh": 0}, {"smiles": "CCCNC(=O)Nc1ccc(Oc2ncnc3ccn(C)c23)cc1", "%Inh": 30}, {"smiles": "COc1ccc(-c2cc3c(C)nc(N)nc3n([C@H]3CC[C@H](O)CC3)c2=O)cn1", "%Inh": 94.1}, {"smiles": "COc1cc2ncn(-c3cc(OCCCc4ccccc4)c(C(N)=O)s3)c2cc1OC", "note": "[GSK205189]", "%Inh": 0}, {"smiles": "CCc1ccc(-c2ccc3c(c2)-c2nn(C)cc2S(=O)(=O)N3C)cc1", "%Inh": 0}, {"smiles": "Nc1n[nH]c2ncc(-c3ccccc3)cc12", "note": "[SB-517081]", "%Inh": 0}, {"smiles": "COc1ccc(CNC(=O)NC2CCN(c3ccnc(Nc4ccc(F)cc4)n3)C2)cc1", "note": "(stereo not shown) [GSK1379706]", "%Inh": 8}, {"smiles": "Cc1nn2c(=O)cc(N3CCOCC3)nc2n1Cc1cccc(Cl)c1Cl", "note": "[GSK2342769]", "%Inh": 99.6}, {"smiles": "Cn1c(=O)c(F)c(Nc2ccc(I)cc2F)c2c(=O)n(OC[C@H](O)CO)cnc21", "%Inh": 0}, {"smiles": "COC(=O)c1c(-c2ccccc2)c2cc(C)ccc2c(=O)n1Cc1ccccc1", "%Inh": 0}, {"smiles": "Nc1ncnc2c1ncn2-c1ccc(Cl)cc1", "note": "[AH2635]", "%Inh": 0}, {"smiles": "COc1cccc(C2=C(N(C)c3ccccc3)C(=O)NC2=O)c1", "note": "[SB-334865]", "%Inh": 0}, {"smiles": "COc1cc(Nc2nccc(N3CCC(NC(=O)C4COc5ccccc5O4)C3)n2)cc(OC)c1OC", "note": "(stereo not shown) [GSK1379761]", "%Inh": 42}, {"smiles": "COC(=O)c1c(-c2ccccc2)c2cc(Br)ccc2c(=O)n1Cc1ccc(NC(=O)CCC(=O)O)cc1", "%Inh": 0}, {"smiles": "Nc1ncnc2c1ncn2-c1cccc2ccccc12", "note": "[SKF-97184]", "%Inh": 0}, {"smiles": "COc1ccc(-c2cc3c(C)nc(N)nc3n([C@H]3CC[C@H](OCCO)CC3)c2=O)cn1", "%Inh": 96.6}, {"smiles": "CCC(=O)c1c(-c2ccccc2)c2cc(Cl)ccc2c(=O)n1Cc1cc(S(C)(=O)=O)n(CC(N)=O)n1", "%Inh": 0}, {"smiles": "Nc1nc(N)c2nc(-c3ccccc3)[nH]c2n1", "note": "[SKF-12778]", "%Inh": 21}, {"smiles": "FC(F)(F)c1ccc(-c2ncn(CCCN3CCOCC3)c2-c2ccncc2)cc1", "note": "[SB-217780]", "%Inh": 0}, {"smiles": "COc1cc(OC)cc(-c2cc3cnc(N)nc3nc2NC(=O)NC(C)(C)C)c1", "%Inh": 0}, {"smiles": "O=C(Nc1ccc2c(c1)OCO2)NC1CCN(c2ccnc(NCc3ccc(F)cc3)n2)CC1", "note": "[GSK1379859]", "%Inh": 0}, {"smiles": "O=C(NCc1cccs1)c1cc(C(=O)c2c(Cl)cccc2Cl)c[nH]1", "note": "[GW823670]", "%Inh": 0}, {"smiles": "COc1cc2nccc(Nc3ccc(OCc4ccc(NC(C)=O)cc4)cc3)c2cc1OC.Cl", "note": "[GW440135]", "%Inh": 0}, {"smiles": "COc1cc2ncn(-c3cc(OCc4ccncc4Br)c(C(N)=O)s3)c2cc1OC", "note": "[GW854278]", "%Inh": 5}, {"smiles": "CCn1c(-c2ccoc2)nc2cnccc21", "note": "[SB-733887]", "%Inh": 0}]}]}
